# Results published in PubChem BioAssay (EPA / NIEHS).
# The source made the active and inactive calls. How the source made its calls: active means hit-call score of the fitted dose curve at least 0.9, where 1 is the maximum; inactive means score below 0.9.
# Test: BSK_3C_TissueFactor: BioMAP Diversity Plus: 3C Assay for Tissue Factor Biomarker Activity (AID 2282997)
# Settings: BioMAP 3C HUVEC, tissue factor biomarker readout; actives raise or lower the signal
# Method: BSK_3C is a cell-based, multiplexed-readout assay that uses umbilical vein endothelium, a human vascular primary cell, with measurements taken at 24 hours after chemical dosing in a 96-well plate.BSK_3C_TissueFactor is an assay component measured in the BSK_3C assay. It measures Tissue Factor antibody related to regulation of gene expression using ELISA technology.Data from the assay component BSK_3C_TissueFactor was analyzed into 1 assay endpoint. This assay endpoint, BSK_3C_TissueFactor, was analyzed with bidirectional fitting relative to DMSO as the negative control and baseline of activity. Using a type of binding reporter, gain or loss-of-signal activity can be used to understand changes in the signaling as they relate to the gene F3. Furthermore, this assay endpoint can be referred to as a primary readout, because this assay has produced multiple assay endpoints where this one serves a signaling function. To generalize the intended target to other relatable targets, this assay endpoint is annotated to the cytokine intended target family, where the subfamily is coagulation factor.
# The levels of cell surface (or secreted, indicated by the prefix "s") biomarker endpoints were measured by ELISA. Overt cytotoxicity to cells in confluent adherent cultures (all systems other than the BT system) was assessed by measuring total protein levels using sulforhodamine B (SRB) staining in parallel cultures at the time of biomarker measurements, indicated as SRB endpoints. For proliferation assays for adherent cell types, individual cell types are cultured at sub-confluence and relative cell numbers quantified by SRB staining at time points optimized for each system (48 h: 3C and CASM3C systems; 72 h: BT and HDF3CGF systems; 96 h: SAg system). SRB was performed by staining cells with 0.1% SRB after fixation with 10% TCA and reading wells at 560 nm.Viability and proliferation of PBMC (T cells) was quantified by Alamar Blue reduction for the SAg and BT systems. For PBMC viability (referred to as PBMC Cytotoxicity within the assay endpoint names), cells were plated (75,000/well in a 96-well plate) and then chemical samples added for 1 h before addition of activators, SEB and TSST-1 (20 ng/mL final concentration each). Cells were incubated for 90 h. Then, Alamar Blue (20 uL/well) (Invitrogen, Cat DAL1100) was added for 6 h, and the plates were read with a fluorescence microplate reader at 546/580 nm (excitation/emission). For PBMC proliferation, cells were plated and activated as above but incubated for only 16 h prior to addition of Alamar Blue. Plates were read after 6 h.
SMILES,outcome,AC50
CCN(Cc1cccc(S(=O)(=O)O)c1)c1ccc(C(=C2C=CC(=[N+](CC)Cc3cccc(S(=O)(=O)O)c3)C=C2)c2ccccc2S(=O)(=O)[O-])cc1,inactive,–
CC(C)(c1cc(Br)c(O)c(Br)c1)c1cc(Br)c(O)c(Br)c1,–,31.1 µM (active)
CCCCCCCCCCCC[N+](C)(C)C,inactive,–
CC(O)CC(C)(C)O (stereo not given),inactive,–
Cc1cccc2ccccc12,inactive,–
O=C1CCC(C2CCCCC2)CC1,inactive,–
O=c1c(-c2ccc(O)cc2)coc2cc(O)cc(O)c12,inactive,–
Cc1ccc2oc(CN(Cc3ccccc3)C(=O)Nc3c(F)cc(F)cc3F)c(-c3ccc(Cl)cc3)c2c1,inactive,–
OCCO,inactive,–
CCCCCCCCN(C)CCCCCCCC,inactive,–
CCO[Si](CCCNC(N)=O)(OCC)OCC,inactive,–
CO[C@H]1/C=C/O[C@@]2(C)Oc3c(C)c(O)c4c(O)c(c(/C=N/N5CCN(C)CC5)c(O)c4c3C2=O)NC(=O)/C(C)=C\C=C\[C@H](C)[C@H](O)[C@@H](C)[C@@H](O)[C@@H](C)[C@H](OC(C)=O)[C@@H]1C,inactive,–
Cc1oc2c(NC(=O)c3c(Cl)cccc3Cl)cccc2c1C(C)(C)O,–,4.29 µM (active)
c1ccc(C[n+]2cccc3ccccc32)cc1,inactive,–
CCCOC(=O)c1cc(O)c(O)c(O)c1,inactive,–
O=C(O)Cn1c(=O)n(Cc2ccc(Br)cc2F)c(=O)c2ccc(Cl)cc21,inactive,–
CCCCOC(=O)CC(CC(=O)OCCCC)(OC(C)=O)C(=O)OCCCC,inactive,–
CCN(Cc1cccnc1)C(=O)c1cccc(Cl)c1[C@]1(C)C(=O)N(Cc2ccc(OC)cc2OC)c2ccc(Cl)cc21,–,9.45 µM (active)
CC/C(=C(/CC)c1ccc(O)cc1)c1ccc(O)cc1,–,27.1 µM (active)
CN1C(=O)CC[C@H]1c1cccnc1,inactive,–

SMILES,outcome,AC50
Cc1c2ccccc2c(C)c2c1ccc1ccccc12,inactive,–
COc1cccc([C@H](O)C2CCN(CCc3ccc(F)cc3)CC2)c1OC,inactive,–
O=C(OCCCCCCOC(=O)c1ccccc1)c1ccccc1,inactive,–
CCCCCc1ccc(N)cc1,inactive,–
O=CCCCC=O,–,30.3 µM (active)
O=C(O)Cc1cc(I)c(Oc2ccc(O)c(I)c2)c(I)c1,inactive,–
O=C(O)c1ccccc1C(=O)OCc1ccccc1,inactive,–
CCCCCCCCCCCCO,–,36.3 µM (active)
CC(=O)N1CCN(c2ccc(OC[C@H]3CO[C@](Cn4ccnc4)(c4ccc(Cl)cc4Cl)O3)cc2)CC1,–,31.1 µM (active)
CCCCCCCCOc1ccc(C(=O)c2ccccc2)c(O)c1,–,13.2 µM (active)
CCCC(=O)OCCC(C)C,inactive,–
NC(=O)c1nc(-c2cccc(-c3cc(F)ccc3OCC(F)(F)C(F)(F)F)c2)n[nH]1,–,29.7 µM (active)
Cc1ncc(CO)c(CO)c1O,inactive,–
CC(C)(C)c1cc(/C=C2\SC(N)=NC2=O)cc(C(C)(C)C)c1O,–,14.8 µM (active)
CN1C(=O)N(c2ccccc2Br)Cc2cnc(Nc3ccc4c(c3)OCC(CO)O4)nc21 (stereo not given),–,9.9 µM (active)
Cc1occc1C(=O)Nc1ccc(C(=O)N2CCC(F)(F)/C(=C\C(=O)N3CCC(N4CCCCC4)CC3)c3ccccc32)cc1,inactive,–
C[C@]12CC[C@@H]3c4ccc(O)cc4CC[C@H]3[C@@H]1CCC2=O,inactive,–
COc1ccc2cc(S(=O)(=O)N[C@H](CC(=O)N[C@H](Cc3ccc(CN4[C@H](C)CCC[C@@H]4C)cc3)C(=O)N(C)C(C)C)c3ccc4c(c3)OCO4)ccc2c1,–,5.1 µM (active)
COCC(C)OCC(C)OCC(C)O (stereo not given),inactive,–
O=C(Nc1ccc(Cl)cc1)Nc1ccc(Cl)c(Cl)c1,inactive,–
